# The campaign covered roughly 13,000 compounds. About 3,200 (25%) showed an effect of 50% or more. The list shows a part of the results.
# System: P. falciparum stage V gametocytes
# Parameters: BacTiter-Glo ATP luminescence viability of purified stage V gametocytes in 384-well plates, per cent inhibition versus DMSO
# Conditions: 48 h, 5 µM; inhibitor
row,Compound,% Inhibition
1,c1ccc(Oc2ccc(Nc3ccnc(Nc4cccc(CNCCCN5CCOCC5)c4)n3)cc2)cc1 [TCMDC-138615],95.32%
2,COc1ccc(Cn2c(SCc3ccc(C)cc3)nc3cc(OC)c(OC)cc3c2=N)cc1Cl [TCMDC-125587],96.33%
3,COc1ccc(-c2csc3nc(C)nc(Cl)c23)cc1OC [TCMDC-125523],-37.7%
4,CC(C)c1ccc(CN2CCC(NC(=O)c3ccc(-c4cccc(F)c4)s3)CC2)cc1 [TCMDC-134346],-27.58%
5,CN(C)Cc1c(O)ccc2[nH]c(-c3ccc(OC(F)(F)F)cc3)nc12 [TCMDC-136529],-83.05%
6,CC(C)(CNCc1ccc(C(F)(F)F)cc1)c1nc(-c2ccc(Cl)c(O)c2)c(-c2ccnc(N)n2)[nH]1 [TCMDC-141162],38.42%
7,CC(C)(CNC(=O)C1CCN(CCOc2ccc(F)c(F)c2)CC1)c1nc(-c2ccc(Cl)c(O)c2)c(-c2ccncc2)[nH]1 [TCMDC-141136],-40.38%
8,CNC(=O)c1c(NC(=O)c2cccs2)sc2c1CCCC2 [TCMDC-125739],-2.665%
9,Cc1[nH]c2cc(Cl)ccc2c1C1=CCN(CCCCC2(C)C(=O)Nc3c(F)cccc32)CC1 (stereo not drawn) [TCMDC-140946],-93.15%
10,Cn1ccc2c3c(N)nc(N)nc3ccc21 [TCMDC-139863],5.526%
11,O=C(NC1CCN(CC2(c3ccc(Cl)cc3)CCCCC2)CC1)c1ccn[nH]1 [TCMDC-124828],65.33%
12,COc1ccc(CNCCc2cccs2)cc1-c1ccc(S(=O)(=O)NCCN2CCCC2)s1 [TCMDC-132477],85.27%
13,CCOc1ccc2nc(C)cc(NN=Cc3ccc(Cl)cc3)c2c1 [TCMDC-142091],100.1%
14,COc1ccc2nccc([C@@H](O)CN3CCC(NCc4nc5c(F)cc(F)cc5[nH]4)CC3)c2c1 [TCMDC-140664],-52.05%
15,O=C(Nc1ccc2c(c1)CN(Cc1ccc(N3CCCC3)o1)CCC2)c1cncs1 [TCMDC-134724],-13.68%
16,CCC(C)OC(=O)C1=C(C)NC2=C(C(=O)CC(c3ccc(OC)c(OC)c3)C2)C1c1ccc(O)cc1 (stereo not drawn) [TCMDC-125619],13.43%
17,O=C(Nc1ccc(S(=O)(=O)N2CCCCCC2)cc1)c1cc(-c2ccccc2O)n[nH]1 [TCMDC-125203],-36.28%
18,CC(C)n1cc2c(ccc3nc(N)nc(N)c32)n1 [TCMDC-137865],-36.93%
19,CC(C)(C)c1ccccc1OCCCON1C(N)=NC(N)=NC1(C)C [TCMDC-131751],48.16%
20,O=S(=O)(c1ccccc1OC(F)(F)F)C1CC2CCC(C1)N2S(=O)(=O)c1cccc(C(F)(F)F)c1 (stereo not drawn) [TCMDC-134266],7.024%
21,COc1ccc(-n2nc(C)c3c2NC(=O)CC3c2ccccc2OCc2ccc(F)cc2)cc1 (stereo not drawn) [TCMDC-124906],40.61%
22,O=C(/C=C/c1ccc(Cl)c(Cl)c1)NCCCCCN1CCC(NC(=O)NCCc2ccccc2)CC1 [TCMDC-135707],-32.39%
23,COC(=O)c1cccc(CNCc2cccc(-c3ccc(-c4nc5cccc(C)c5[nH]4)s3)c2)c1.O=C(O)C(F)(F)F [TCMDC-132956],-38.48%

row,Compound,% Inhibition
1,COc1ccc2oc(=O)c(C#N)c(O)c2c1 [TCMDC-131398],-8.165%
2,Cc1nc(N)nc(N)c1-c1ccc(Cl)c(Cl)c1 [TCMDC-123931],6.997%
3,COc1ccc2nccc([C@@H](O)CN3CCC(NCc4cnc5c(c4)NC(=O)CS5)C(F)C3)c2c1 (stereo partly drawn) [TCMDC-141716],19.26%
4,COc1ccc(NC(=O)C2c3ccccc3C(=O)N(C3CCCC3)C2c2cccs2)cc1 (stereo not drawn) [TCMDC-125287],90.81%
5,CC(=NN=C(N)N)c1ccc2c(ccc3ccccc32)c1 [TCMDC-137669],96.96%
6,CCc1nc(N)nc(N)c1CCCOc1ccccc1Cl [TCMDC-137928],-12.09%
7,Cc1cccc2c3c([nH]c12)C1(CCN(CCc2ccccc2)CC1)NC(C(=O)NCc1ccccc1)C3 (stereo not drawn) [TCMDC-141245],-39.36%
8,CCOc1cc2ncnc(Nc3ccc(OCc4c(Cl)cccc4Cl)c(OC)c3)c2cc1OCC [TCMDC-131927],-5.801%
9,O=C(Nc1ccncc1)c1cn(-c2ccccc2)nc1-c1cccs1 [TCMDC-125605],-55.62%
10,COc1cc2nc(N3CCC(CNC(=O)c4ccc(-c5ccc(C(=O)N(C)C)cc5)c(OCCO)c4)CC3)nc(N)c2cc1OC [TCMDC-138742],39.21%
11,NC(=O)c1cccc(CNCc2ccc(-c3cccc(-c4nc5ccccc5[nH]4)c3)cc2)c1.O=C(O)C(F)(F)F [TCMDC-132570],70.11%
12,Cc1csc(-c2nc(NCc3cccnc3)ncc2-c2ccsc2)n1 [TCMDC-124841],9.704%
13,Fc1ccc2ncc(Cl)c(CCN3CCC(NCc4cc5c(cn4)OCCO5)CC3)c2c1 [TCMDC-133446],74.26%
14,CCC(CCON1C(N)=NC(N)=NC1(C)C)c1ccc(Cl)c(Cl)c1 (stereo not drawn) [TCMDC-131702],42.49%
15,Cc1nc2nc(N)nc(N)c2c(C)c1Cc1ccc(O)cc1 [TCMDC-137637],-12.62%
16,CC(C)(C)CCOC(=O)N1CCc2c(cc(O)c(O)c2Cl)C(c2ccc(O)cc2)C1 (stereo not drawn) [TCMDC-141981],-77.14%
17,O=C(/C=C/c1ccc(Cl)c(Cl)c1)NCCCCCN1CCC(NC(=O)Nc2cc(Cl)ccc2Cl)CC1 [TCMDC-135726],-46.31%
18,O=C(Nc1nc(-c2ccccn2)cs1)c1ccccc1COc1ccccc1 [TCMDC-125336],64.14%
19,CC(C)Cc1ccc(N2CCN(CCCCNC(=O)c3ccc(NC(=O)c4cc(C(F)(F)F)cc(C(F)(F)F)c4)cc3)CC2)cc1 [TCMDC-138252],6.749%
20,CSc1sc(NC(=O)Nc2cccc(C(F)(F)F)c2)cc1C#N [TCMDC-123772],-46.48%
21,CCc1ccc(OCCCON2C(N)=NC(N)=NC2(C)C)cc1 [TCMDC-131321],2.956%
22,Cc1cccc2[nH]c(-c3ccc(-c4cccc(NC(=O)C(C)CN(C)C)c4)cc3)nc12 (stereo not drawn) [TCMDC-137103],-53.92%
23,Cc1ccc(-n2[nH]c(C)c(N=Nc3cccc(-c4cccc(NC(=O)OC(C)(C)C)c4)c3O)c2=O)cc1C [TCMDC-141045],81.95%

row,Compound,% Inhibition
1,Cc1cc(N2CCCC2)nc(Nc2ccc(NC(=O)Cc3ccccc3)cc2)n1 [TCMDC-124967],-3.146%
2,Cn1cncc1C(=O)Nc1ccc(-c2cccc(-c3nc4ccc(F)cc4[nH]3)c2)cc1 [TCMDC-137056],28.45%
3,CCN(CCCN1CCCCC1)c1cc(C)nc(Nc2cccc(OC(F)(F)F)c2)n1 [TCMDC-132429],-20.04%
4,CN1CCN(CCNc2c3ccccc3nc3ccc4ccccc4c23)CC1 [TCMDC-137724],54.46%
5,CCCCCCn1c(Sc2ccc(C#N)c([N+](=O)[O-])c2)nnc1-c1ccc(N(C)C)cc1 [TCMDC-135618],23.6%
6,N#Cc1ccc(-c2ccc(OCC(O)CN3CCCN(Cc4cccc(O)c4Cl)CC3)cc2)cc1 (stereo not drawn) [TCMDC-141431],-23.75%
7,COC(=O)CCn1c(C2CCN(CC3CCC(NC(=O)/C=C/c4ccc(Cl)c(Cl)c4)CC3)CC2)nc2ccccc21 (stereo not drawn) [TCMDC-140309],-7.996%
8,O=C(c1cc(C(=O)NCc2ccc(Cl)cc2)c(=O)n(Cc2ccc(Cl)cc2)c1)c1cc(F)ccc1O [TCMDC-125145],-12.34%
9,CC(=O)N1c2ccccc2C(C)=CC1(C)C [TCMDC-123928],-1.243%
10,COc1ccc(-c2ccc(NC(=O)c3ccc(C#N)cc3)cc2)cc1CN1CCN(C)CC1 [TCMDC-133336],-18.08%
11,O=S(=O)(NC1CCN(c2ccnc3cc(Cl)ccc23)C1)c1cccc(F)c1 (stereo not drawn) [TCMDC-133657],-15.22%
12,O=c1[nH]c2ccc3[nH]cccc3c2c1C=Nc1ccc(N2CCN(CCO)CC2)cc1 [TCMDC-138634],-29.23%
13,O=C(Nc1cccc(-c2cccc(-c3nc4ccc(C(F)(F)F)cc4[nH]3)c2)c1)c1cnc[nH]1 [TCMDC-136935],37.83%
14,CCN(CC)CC#Cc1ccc2[nH]c(C)c(Cl)c(=O)c2c1 [TCMDC-136162],0.7622%
15,O=C(/C=C/c1ccc(Cl)c(Cl)c1)NCCCCCCN1CCN(C(=O)Nc2ccc(Cl)c(Cl)c2)CC1 [TCMDC-135835],30.42%
16,COc1cc(N(Cc2ccccc2C)S(=O)(=O)Cc2ccccc2[N+](=O)[O-])c(OC)cc1Cl [TCMDC-141749],44.47%
17,O=C(Nc1cccc(-c2nc3ccccc3[nH]2)c1)c1ccc(-c2cccc([N+](=O)[O-])c2)o1 [TCMDC-125228],18.9%
18,CC(C)(C)c1cc(C(=O)N2CCN(c3ncnc4ccsc34)CC2)n(Cc2ccccc2)n1 [TCMDC-133771],-19.67%
19,NCc1ccc(-c2ccccc2CN(C(=O)Nc2ccccc2)C2CCN(Cc3ccccc3)CC2)cc1 [TCMDC-140577],94.87%
20,O=C1NCN(c2ccc(O)cc2)C12CCN(CCCC(c1ccc(F)cc1)c1ccc(F)cc1)CC2 [TCMDC-138052],-32.4%
21,COCCCNC(=O)[C@H]1CNCCN1C(=O)c1ccccc1 [TCMDC-141239],-7.699%
22,CCc1ccc(NC(=O)c2ccc(CN3CCCN(Cc4cccc(O)c4)CC3)cc2)cc1 [TCMDC-136439],-0.6993%
23,Cc1cccc(NC(=O)Nc2ccc(I)c(OCCN(C)C)c2)c1C [TCMDC-139124],-5.088%

# Reference: publication PMC4552634, “A New Set of Chemical Starting Points with Plasmodium falciparum Transmission-Blocking Potential for Antimalarial Drug Discovery” (PLoS ONE, 2015)
